{
  "source": "PubChem BioAssay (EPA / NIEHS)",
  "note": "Active and inactive are the calls of the source. The calls were made as follows: active = hit-call score of the fitted dose curve at least 0.9, where 1 is the maximum; inactive = score below 0.9.",
  "data": [
    {"experiment": "ATG_TAL_CIS: Attagene CIS-FACTORIAL HepG2 Assay for human TAL Basal Promoter (AID 2282966)", "settings": "HepG2 Attagene cis-factorial TAL promoter reporter; actives raise or lower the signal", "protocol": "ATG_CIS is a cell-based, multiplexed-readout assay that uses HepG2, a human liver cell line, with measurements taken at 24 hours after chemical dosing in a 24-well plate.ATG_TAL_CIS is one of 52 assay component(s) measured or calculated from the ATG_CIS assay. It is designed to make measurements of mRNA induction, a form of inducible reporter, as detected with fluorescence intensity signals by Reverse transcription polymerase chain reaction (RT-PCR) and Capillary electrophoresis technology.Data from the assay component ATG_TAL_CIS was analyzed into 1 assay endpoint. This assay endpoint, ATG_TAL_CIS, was analyzed with bidirectional fitting relative to DMSO as the negative control and baseline of activity. Using a type of inducible reporter, measures of mRNA for gain or loss-of-signal activity can be used to understand the background control at the transcription factor-level as they relate to the gene . Furthermore, this assay endpoint can be referred to as a secondary readout, because this assay has produced multiple assay endpoints where this one serves a background control function. To generalize the intended target to other relatable targets, this assay endpoint is annotated to the background measurement intended target family, where the subfamily is internal marker.\nHuman liver HepG2 cells are transiently transfected with multiple reporter transcription units (MRTUs) in 6-well plates using FuGene 6 reagent (Roche; 3 ml FuGene/1 mg DNA). The MRTU constructs are regulated by a cis-regulating element (promoter). […] A major difference between the CIS and TRANS system is that in CIS activities of endogenous TFs are measured, whereas the TRANS assay evaluates changes in activities of exogenous, chimeric NR-Gal4 proteins. […] At the end of 24 hour incubation, total RNA was isolated using TriZol reagent (Invitrogen). The isolated RNA is then reverse-transcribed using oligo(dT) primer and Mo-MLV reverse transcriptase (Invitrogen) with DNAse I (Ambion) treatment for 30 min. The one-tenth of the produced cDNA was amplified by PCR using Taq DNA polymerase (Invitrogen) and two reporter sequence-specific primers. The PCR products were fluorescently labeled by primer extension with 6-arboxyfluorescein (6-FAM) 5'-labeled reporter sequence-specific primer (2 min at 95 C, 20 s at 68 C and 10 min at 72 C) and these products were digested with 5U of HpaI (New England Biolabs) for 2h at 37 C. The fragments were purified using Qiaquick PCR columns (Qiagen), analyzed on an ABI 3130xL genetic analyzer (Applied Biosystems) with peak positions identified by using a set of X-rhodamine (ROX)-labeled MapMarker1000 molecular weight standards (BioVentures). The raw capillary electrophoresis data was processed using Attagraph software (Attagene).", "values": [
      {"molecule": "O=Cc1ccc(F)cc1", "outcome": "inactive"},
      {"molecule": "CCC(C(=O)NC(N)=O)c1ccccc1", "note": "(stereo not given)", "outcome": "inactive"},
      {"molecule": "C/C=C(\\C)C(=O)OCc1ccccc1", "outcome": "inactive"},
      {"molecule": "O=[N+]([O-])c1ccc(C=Cc2ccc([N+](=O)[O-])cc2S(=O)(=O)O)c(S(=O)(=O)O)c1", "outcome": "inactive"},
      {"molecule": "c1ccc2sc(SN(C3CCCCC3)C3CCCCC3)nc2c1", "outcome": "inactive"},
      {"molecule": "NCCCCCCN", "outcome": "inactive"},
      {"molecule": "CC(C)c1cccc(O)c1", "outcome": "inactive"},
      {"molecule": "CCOC(=O)c1ccccc1OC", "outcome": "inactive"},
      {"molecule": "CC1(C)OC[C@@H]2O[C@@]3(C(=O)O)OC(C)(C)O[C@H]3[C@@H]2O1", "outcome": "inactive"},
      {"molecule": "CC1CCC2CC1C2(C)C", "note": "(stereo not given)", "outcome": "inactive"},
      {"molecule": "CC1CCC(C(C)(C)O)CC1", "note": "(stereo not given)", "outcome": "inactive"},
      {"molecule": "COc1ccc(Nc2ccccc2)c(C)c1", "outcome": "inactive"},
      {"molecule": "O=C(O)CCSCCC(=O)O", "outcome": "inactive"},
      {"molecule": "Cc1c(N(C)C)c(=O)n(-c2ccccc2)n1C", "outcome": "inactive"},
      {"molecule": "CC(=O)C(=O)O", "outcome": "inactive"},
      {"molecule": "CC(C)(CO)[N+](=O)[O-]", "outcome": "inactive"},
      {"molecule": "C[C@H]1C[C@H]2[C@@H]3CCC4=CC(=O)C=C[C@]4(C)[C@@]3(F)[C@@H](O)C[C@]2(C)[C@@]1(O)C(=O)COP(=O)(O)O", "outcome": "inactive"},
      {"molecule": "O=C(Oc1ccccc1)c1ccc(O)cc1", "outcome": "inactive"},
      {"molecule": "O=C(O)c1ccc([N+](=O)[O-])cc1", "outcome": "inactive"},
      {"molecule": "CC(CC(C)(C)C)CC(C)(C)CC(C)(C)C", "note": "(stereo not given)", "outcome": "inactive"},
      {"molecule": "C=O", "outcome": "inactive"},
      {"molecule": "Cc1ccc2ccccc2n1", "outcome": "inactive"},
      {"molecule": "[Ca+2]", "outcome": "inactive"},
      {"molecule": "CC1(C)CCC(C)(C)c2cc(C(=O)Nc3ccc(C(=O)O)cc3)ccc21", "outcome": "inactive"},
      {"molecule": "OC1OC[C@@H](O)[C@H](O)[C@H]1O", "note": "(stereo not given in full)", "outcome": "inactive"},
      {"molecule": "CN(C)C(=N)N=C(N)N", "outcome": "inactive"},
      {"molecule": "C=C(C)C1CCC(C)CC1O", "note": "(stereo not given)", "outcome": "inactive"},
      {"molecule": "C[C@H]1C[C@@H]2[C@H]([C@@H](O)C[C@@]3(C)[C@H]2CC[C@]3(O)C(=O)CO)[C@@]2(C)C=CC(=O)C=C12", "outcome": "inactive"},
      {"molecule": "CC(=O)OCC=Cc1ccccc1", "outcome": "inactive"},
      {"molecule": "O=C1OC2(c3cc(Br)c(O)c(Br)c3Oc3c2cc(Br)c(O)c3Br)c2c(Cl)c(Cl)c(Cl)c(Cl)c21", "AC50": "26.1 µM (active)"},
      {"molecule": "CC(=O)C(C)=O", "outcome": "inactive"},
      {"molecule": "C=CC(=O)OCCOCCOCC", "outcome": "inactive"},
      {"molecule": "CC(=O)[C@H]1CC[C@H]2[C@@H]3CC=C4C[C@@H](O)CC[C@]4(C)[C@H]3CC[C@]12C", "outcome": "inactive"},
      {"molecule": "CCCCC(CC)COCCC#N", "note": "(stereo not given)", "outcome": "inactive"},
      {"molecule": "OCC(CO)(CO)COCC(CO)(CO)CO", "outcome": "inactive"},
      {"molecule": "Clc1ccc2c(c1)C(N1CCNCC1)=Nc1ccccc1O2", "outcome": "inactive"},
      {"molecule": "CCCCN", "outcome": "inactive"},
      {"molecule": "Nc1cccc(S(=O)(=O)c2cccc(N)c2)c1", "outcome": "inactive"},
      {"molecule": "Cc1c(Cl)c(=O)oc2cc(O)ccc12", "outcome": "inactive"},
      {"molecule": "CC(C)C[C@H]1C(=O)N2CCC[C@H]2[C@]2(O)O[C@](NC(=O)[C@@H]3C=C4c5cccc6[nH]c(Br)c(c56)C[C@H]4N(C)C3)(C(C)C)C(=O)N12", "AC50": "2.19 µM (active)"}
    ]}
  ]
}
